# The supplement of paper PMC9135407
# “And” between values parts separate entries of the source, which are not always exact repeats. Equal values may be shown once. Where a name gives a salt, the structure may show the parent alone. The whole screen tested about 5,800 compounds, of which about 620 (11%) showed activity. The list comes from a sample in which actives are over-represented; it also holds similar structures and randomly drawn compounds. Unmarked numbers belong to inactive results.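 The calls were made as follows: active = score above a cut-off or among the top three wells of a plate; in these data no inactive exceeds 0.85.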
# Test system: primary human hepatic stellate cells (donor 1)
# Experiment: scaled lipid accumulation score (0 = DMSO-like, 1 = nortriptyline-like); higher = stronger HSC inactivation (lipid re-accumulation), active = hit call of the paper
# Details: 48 h
# Description: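 Primary lipid accumulation screen in primary human hepatic stellate cell myofibroblasts (donor 1, passage 8) in 384-well plates. 100 nL of library compound was pin-transferred into 30 µL medium in duplicate, and cells were treated for 48 h. The 'Scaled' score combines distance from plate baseline, toxicity and reproducibility penalties, and is normalised to nortriptyline (positive) and DMSO (negative) controls on each plate. A hit is defined as scaled >0.85 or among the top 3 wells per plate.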
# [1] = library stock concentration: 10 mM
# [2] = library stock concentration: 1 mM
# [3] = library stock concentration: 3.33 mM
# [4] = library stock concentration: 6.3 mM
structure (smiles),measurement,setting,value
COc1cc(N2CCC(C(N)=O)CC2)ccc1Nc1nc(N)c(Cl)c(Nc2ccccc2S(=O)(=O)C(C)C)n1,scaled lipid accumulation score,library stock concentration: 80 uM,≤ 0
same,scaled lipid accumulation score,library stock concentration: 400 uM,≤ 0
same,scaled lipid accumulation score,library stock concentration: 2 mM,0.025
same,scaled lipid accumulation score,[1],0.537
O=C(O)CCCCCCC1C(=O)NC(=O)N1CCC(O)C1CCCCC1 (centres undefined),scaled lipid accumulation score,[2],≤ 0
COc1cc(OC)c(C(=O)CCCCN2CCC3(CC2)NC(=O)NC3=O)cc1NS(=O)(=O)c1ccc(C(F)(F)F)cc1.Cl,scaled lipid accumulation score,[1],0.941 (active)
O=C(O)CN(CC(=O)O)Cc1cc2c(cc1O)Oc1cc(O)c(CN(CC(=O)O)CC(=O)O)cc1C21OC(=O)c2ccccc21 [Calcein],scaled lipid accumulation score,[1],0.169
COc1ccc2c(c1)c(CC(=O)Oc1ccc(-c3cc(=S)ss3)cc1)c(C)n2C(=O)c1ccc(Cl)cc1,scaled lipid accumulation score,[2],≤ 0
COC(=O)[C@H](Cc1ccccc1)NC(=O)/C=C/c1ccc(O)cc1,scaled lipid accumulation score,[2],0.011
C[C@H](NC(=O)CCc1nc2ccccc2c(=O)[nH]1)c1ccccc1,scaled lipid accumulation score,[3],≤ -0.009
same,scaled lipid accumulation score,[1],≤ 0
"CCCCCC#CCC#CCC#CCCCCCCC(=O)O [8,11,14-Eicosatriynoic Acid]",scaled lipid accumulation score,[2],≤ 0
CC(C)C[C@H](NC(=O)[C@@H](COC(C)(C)C)NC(=O)[C@H](Cc1ccc(O)cc1)NC(=O)[C@H](CO)NC(=O)[C@H](Cc1c[nH]c2ccccc12)NC(=O)[C@H](Cc1cnc[nH]1)NC(=O)[C@@H]1CCC(=O)N1)C(=O)N[C@@H](CCCNC(=N)N)C(=O)N1CCC[C@H]1C(=O)NNC(N)=O [Goserelin acetate],scaled lipid accumulation score,library stock concentration: 1.6 mM,≤ -0.006
CC(C)C[C@H](NC(=O)[C@@H](COC(C)(C)C)NC(=O)[C@H](Cc1ccc(O)cc1)NC(=O)[C@H](CO)NC(=O)[C@H](Cc1c[nH]c2ccccc12)NC(=O)[C@H](Cc1cnc[nH]1)NC(=O)[C@@H]1CCC(=O)N1)C(=O)N[C@@H](CCCNC(=N)N)C(=O)N1CCC[C@H]1C(=O)NNC(N)=O,scaled lipid accumulation score,library stock concentration: 9.6 mM,0.046
"CCCCCCCC(=O)OC[C@H](CO)OC(=O)CCCCCCC [1,2-Dioctanoyl-SN-glycerol]",scaled lipid accumulation score,[2],≤ -0.021
"CCCCCCCC(=O)OC[C@H](CO)OC(=O)CCCCCCC [1,2-Dioctanoyl-sn-glycerol]",scaled lipid accumulation score,[2],0.009
Br.Br.CN(C)CCCc1cc(C(=O)Nc2ccc(-c3ccncc3)cc2)ccc1O,scaled lipid accumulation score,[1],1.13 (active)
Cc1ccc(NC(=O)c2cccc(N(C)C)c2)cc1NC(=O)c1ccc(O)cc1,scaled lipid accumulation score,[1],≤ -0.004
COc1ccc(NC(=O)c2ccc(-c3ccc(-c4noc(C)n4)cc3C)cc2)cc1OCCN(C)C,scaled lipid accumulation score,[1],0.491
CC(C)CCCC(C)N (centres undefined) [Octodrine],scaled lipid accumulation score,library stock concentration: 15.5 mM,0.024
CCC(CC)CC1(C(=O)Nc2ccccc2SC(=O)C(C)C)CCCCC1,scaled lipid accumulation score,[3],≤ 0
same,scaled lipid accumulation score,[1],≤ 0
Cc1nc(-c2ccc(C(F)(F)F)cc2)sc1C(=O)NCc1ccc(OC(C)(C)C(=O)O)cc1,scaled lipid accumulation score,[2],≤ 0
CN(C)CCC=C1c2ccccc2CCc2ccccc21 [Amitriptyline HCl],scaled lipid accumulation score,[3],0.187
CN(C)CC/C=C1/c2ccccc2COc2ccc(CC(=O)O)cc21,scaled lipid accumulation score,[1],≤ 0
C(=C/CCN(C)C)(/c1c2cccc1)\c3c(cccc3)CC2.Cl [Amitriptyline hydrochloride],scaled lipid accumulation score,[1],1.11 (active)
CN(C)CC/C=C1/c2ccccc2COc2ccc(CC(=O)O)cc21 [Olopatadine HCl],scaled lipid accumulation score,[3],≤ 0
same,scaled lipid accumulation score,[1],≤ 0
CN(C)CCC=C1c2ccccc2CCc2ccccc21 [Amitriptyline hydrochloride],scaled lipid accumulation score,library stock concentration: 6.4 mM,0.347
same,scaled lipid accumulation score,[1],0.6
CN(C)CC/C=C1/c2ccccc2COc2ccc(CC(=O)O)cc21 [Olopatadine],scaled lipid accumulation score,library stock concentration: 5.9 mM,≤ -0.006
CN(C)CCC=C1c2ccccc2COc2ccccc21 [Doxepin],scaled lipid accumulation score,[1],0.731
CN(C)CC/C=C1/c2ccccc2COc2ccccc21.Cl [Doxepin hydrochloride],scaled lipid accumulation score,[4],1.34 (active)
CN(C)CCC=C1c2ccccc2CCc2ccccc21 [Amitryptiline hydrochloride],scaled lipid accumulation score,,0.821
CN(C)CCC=C1c2ccccc2COc2ccccc21 [Doxepin hydrochloride],scaled lipid accumulation score,,0.633
same,scaled lipid accumulation score,[1],0.495 and 0.707 and 0.72
CN(C)CCC=C1c2ccccc2CCc2ccccc21 [Annoyltin],scaled lipid accumulation score,[1],0.841
CN(C)CCC1(c2ccc(Cl)cc2)Cc2ccccc2C(=O)O1 (centres undefined),scaled lipid accumulation score,[1],0.575
CN(C)CCC=C1c2ccccc2CCc2ccccc21.Cl [Amitriptyline HCl],scaled lipid accumulation score,[1],0.863 (active)
C[C@H]1[C@H](OC(=O)CCC(=O)O)O[C@@H]2O[C@@]3(C)CC[C@H]4[C@H](C)CC[C@@H]1[C@@]24OO3,scaled lipid accumulation score,[1],≤ 0
C[C@H]1[C@H](OC(=O)CCC(=O)O)O[C@@H]2O[C@@]3(C)CC[C@H]4[C@H](C)CC[C@@H]1[C@@]24OO3 [Artesunate],scaled lipid accumulation score,[3],0.009
same,scaled lipid accumulation score,library stock concentration: 5.2 mM,≤ 0
same,scaled lipid accumulation score,[1],≤ 0
C/C=C/C/C=C/CCC(=O)[C@H]1O[C@H]1C(N)=O [Cerulenin],scaled lipid accumulation score,[2],≤ 0
same,scaled lipid accumulation score,library stock concentration: 22.4 mM,0.518
CCCCCC(O)C=CC1C=CC(=O)C1CCCCCCC(=O)O (centres undefined) [8-iso Prostaglandin A1],scaled lipid accumulation score,[2],≤ 0
CCCCCC(O)C=CC1C=CC(=O)C1CCCCCCC(=O)O (stereo not drawn) [15-epi Prostaglandin A1],scaled lipid accumulation score,[2],≤ 0
N[C@@H](Cc1c[nH]cn1)C(=O)O [L-Histidine hydrochloride],scaled lipid accumulation score,[1],≤ -0.07
"COC1=CC(=O)C=C(OC)C1=O [2,6-dimethoxyquinone]",scaled lipid accumulation score,[1],0.299
"CC(C)NCC(O)c1ccc(O)c(O)c1 (single isomer, unassigned; (-)) [(-)-Isoproterenol hydrochloride]",scaled lipid accumulation score,,≤ 0
same,scaled lipid accumulation score,[1],≤ -0.055
CC[C@H]1C(=O)OC[C@@H]1Cc1cncn1C [Isopilocarpine nitrate],scaled lipid accumulation score,[1],≤ 0
COc1cccc(OC)c1OCCNCC1CSc2ccccc2O1 (centres undefined) [Benoxathian hydrochloride],scaled lipid accumulation score,[1],0.629
CCCn1ncc(-c2ccnc(NC3CC(C)(C)NC(C)(C)C3)n2)c1C,scaled lipid accumulation score,[1],0.86 (active)
CC1(C)CC(Nc2nccc(-c3cnn(-c4ccccc4)c3)n2)CC(C)(C)N1,scaled lipid accumulation score,[1],0.799 (active)
C[C@@H]1O[C@@H](O[C@H]2[C@H](Oc3cc(O)c(C(=O)CCc4ccc(O)cc4)c(O)c3)O[C@H](CO)[C@@H](O)[C@@H]2O)[C@H](O)[C@H](O)[C@H]1O [Naringin Dihydrochalcone],scaled lipid accumulation score,[3],≤ 0
same,scaled lipid accumulation score,[1],0.078
O=C(O)CCC/C=C\C[C@@H]1CO[C@H](C(F)(F)F)O[C@@H]1c1ccccc1O,scaled lipid accumulation score,[1],≤ 0
"CCCCCCCC/C=C\CCCCCCCC(=O)OC[C@H](CO)OC(=O)CCCCCCC/C=C\CCCCCCCC [1,2-Dioleoyl-sn-glycerol]",scaled lipid accumulation score,[2],≤ 0
CCN(CC)CCCC(C)Nc1nc(C)cc(Nc2ccc3nc(C)cc(N)c3c2)n1 (centres undefined),scaled lipid accumulation score,[3],≤ -0.009
same,scaled lipid accumulation score,[1],0.217 and 0.086
CCN(CC)CCCC(C)Nc1c2ccc(Cl)cc2nc2ccc(OC)cc12 (centres undefined) [Quinacrine 2HCl dihydrate],scaled lipid accumulation score,library stock concentration: 5 mM,0.876 (active)
CCN(CC)CCCC(C)Nc1c2ccc(Cl)cc2nc2ccc(OC)cc12 (centres undefined) [Quinacrine dihydrochloride dihydrate],scaled lipid accumulation score,,0.288
CCN(CC)CCCC(C)Nc1c2ccc(Cl)cc2nc2ccc(OC)cc12 (centres undefined) [Quinacrine 2HCl],scaled lipid accumulation score,[3],0.307
same,scaled lipid accumulation score,[1],0.325
CCN(CC)CCCC(C)Nc1c2ccc(Cl)cc2nc2ccc(OC)cc12 (centres undefined) [Quinacrine dihydrochloride],scaled lipid accumulation score,[1],0.536
CCN(CC)CCCC(C)Nc1c2ccc(Cl)cc2nc2ccc(OC)cc12 (centres undefined) [Quinacrine hydrochloride],scaled lipid accumulation score,[1],0.586
c1ccc(-c2[nH]ncc2-c2ccnc3ccccc23)nc1,scaled lipid accumulation score,[2],≤ 0
same,scaled lipid accumulation score,[1],≤ -0.001
CC1=C(/C=C/C(C)=C/C=C/C(C)=C/CO)C(C)(C)CCC1 [Retinol],scaled lipid accumulation score,library stock concentration: 7 mM,≤ 0
same,scaled lipid accumulation score,[1],≤ 0
NC(=O)c1cc[n+](CC2=C(C(=O)[O-])N3C(=O)[C@@H](NC(=O)Cc4cccs4)[C@H]3SC2)cc1 [Cefalonium],scaled lipid accumulation score,,≤ 0
O=NN(CCCl)C(=O)NC1CCCCC1 [Lomustine],scaled lipid accumulation score,[3],0.044
same,scaled lipid accumulation score,library stock concentration: 8.6 mM,0.014
same,scaled lipid accumulation score,[1],≤ 0
CN1[C@@H]2CC[C@H]1C[C@@H](OC(c1ccccc1)c1ccccc1)C2 [Cogentin Mesylate],scaled lipid accumulation score,[1],0.598
"CN1[C@@H]2CC[C@H]1C[C@@H](OC(=O)C(O)c1ccccc1)C2 (mixture of isomers) [Homatropine hydrobromide (R,S)]",scaled lipid accumulation score,,0.043
CN1CCC(OC(c2ccccc2)c2ccccc2)CC1 [Diphenylpyraline hydrochloride],scaled lipid accumulation score,,0.332
same,scaled lipid accumulation score,[4],0.256
same,scaled lipid accumulation score,[1],0.235
CN1C2CCC1CC(OC(=O)C(O)c1ccccc1)C2 (centres undefined) [Homatropine bromide],scaled lipid accumulation score,[1],≤ 0
CN1C2CCC1CC(OC(c1ccccc1)c1ccccc1)C2.CS(=O)(=O)O (centres undefined) [Benztropine mesylate],scaled lipid accumulation score,[1],1.05 (active)
CN1[C@@H]2CC[C@H]1C[C@@H](OC(=O)C(O)c1ccccc1)C2 (mixture of isomers) [DL-Homatropine hydrobromide],scaled lipid accumulation score,[1],0.242
C1[C@@H](N(C)[C@@H]2C1)C[C@@H](OC(c3ccccc3)c4ccccc4)C2.CS(O)(=O)=O (some centres undefined) [Benztropine mesylate],scaled lipid accumulation score,[1],0.873 (active)
CN1[C@@H]2CC[C@H]1C[C@@H](OC(c1ccccc1)c1ccccc1)C2 [Benztropine],scaled lipid accumulation score,library stock concentration: 4.9 mM,0.193
same,scaled lipid accumulation score,[1],0.38
CN1C2CCC1CC(OC(=O)C(O)c1ccccc1)C2 (centres undefined) [Homatropine Bromide],scaled lipid accumulation score,[3],≤ 0
same,scaled lipid accumulation score,[1],≤ -0.001
CN1[C@@H]2CC[C@H]1C[C@@H](OC(c1ccccc1)c1ccccc1)C2 [Benztropine mesylate],scaled lipid accumulation score,[3],0.003
